About 79,000 compounds went through this panel and 15% of them were active in at least one assay; those are over-represented in the sample as a whole. Unmarked numbers belong to inactive results. The source made the active and inactive calls. Rule as the data show it: active = growth inhibition above about 70%; inactive = the rest.

The nature of assay [1]: NCI Yeast Anticancer Drug Screen. Data for the rad50 strain (AID 155).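 Also: 0% = growth of vehicle-only cultures of the same strain.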 The conditions noted are these: S. cerevisiae rad50 strain growth inhibition; at 50.0 µM; active compounds read high. The gist of the method: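 Growth of the mutant yeast was measured after compound exposure and referenced to vehicle-treated cultures.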
A short description of assay [2]: NCI Yeast Anticancer Drug Screen. Data for the mec2-1 strain (AID 157). The conditions noted are these: S. cerevisiae mec2-1 strain, at 50.0 µM, active compounds read high. The gist of the method: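 Mutant yeast (mec2-1) grown with compound; growth inhibition relative to vehicle control reported.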
A short description of assay [3]: NCI Yeast Anticancer Drug Screen. Data for the sgs1 mgt1 strain (AID 161).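 Also: 0% = growth of cultures given vehicle only.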 The conditions noted are these: S. cerevisiae sgs1 mgt1 strain, at 50.0 µM, active compounds read high. A digest of the protocol:
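Compounds are added to genetically altered yeast, and growth is compared with cultures given vehicle alone to give percent inhibition.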

Assay [4] in a line: NCI Yeast Anticancer Drug Screen. Data for the cln2 rad14 strain (AID 165).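 Also: 0% = growth equal to vehicle treated cultures.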 The conditions noted are these: S. cerevisiae cln2 rad14 strain, at 50.0 µM, active compounds read high. A digest of the protocol: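 Readout is yeast growth inhibition versus vehicle-treated controls, using a strain with cln2 and rad14 alterations exposed to compound.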
A short description of assay [5]: NCI Yeast Anticancer Drug Screen. Data for the bub3 strain (AID 167). The conditions noted are these: S. cerevisiae bub3 mutant strain, at 50.0 µM, active compounds read high. The gist of the method: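 Whole-cell yeast assay. The mutant strain was incubated with compounds, and growth inhibition was determined by comparison with vehicle-treated cells.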
Assay [6] in a line: NCI Yeast Anticancer Drug Screen. Data for the mlh1 rad18 strain (AID 175). The conditions noted are these: S. cerevisiae mlh1 rad18 strain growth inhibition; at 50.0 µM; active compounds read high. A digest of the protocol: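 Genetically defined yeast (DNA repair-deficient) exposed to compounds; growth inhibition determined relative to vehicle.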

Turning to `CN(C)CC1C(O)C2CCN1CC2` (stereo unspecified), the growth inhibition in assay [1] is 3.95%; in assay [2], 9.3%; in assay [3] it was -3.1%; in assay [4], -5.3%; in assay [5], -5.5%; in assay [6], -1.85%.
Regarding `O=[N+]([O-])c1ccc(N2CC2)c([N+](=O)[O-])c1`, the growth inhibition in assay [1] is 1.85%; in assay [2], -1.95%; in assay [3], 10.5%; in assay [4] it was 20%; in assay [5], -0.95%; in assay [6] it was 5.45%.
With `Cc1cc(S(=O)(=O)F)ccc1O`, the growth inhibition in assay [1] is -3%; in assay [2], -6.2%; in assay [3], -16.5%; in assay [4], -42.8%; in assay [5], -2.6%; in assay [6] it was -1.3%.
For the compound `CNC(C)Cc1ccccc1OC` (stereo unspecified), the growth inhibition in assay [1] was -10.8%; in assay [2] it was -12.4%; in assay [3], -1.2%; in assay [4], 2.65%; in assay [5] it was -4.55%; in assay [6], 11.4%.
As for `N.N.N.N.N.[Co+3].[I-].[N-]=[N+]=[N-]`, the growth inhibition in assay [1] was -0.25%; in assay [2], 32.8%; in assay [3], -25.4%; in assay [4], 20.4%; in assay [5], -6.05%; in assay [6], -9.05%.
On to `COc1ccc(OP2OCC(C)O2)cc1` (stereo unspecified), for which the growth inhibition was -1.1% in assay [1]; -46.8% in assay [2]; -10.4% in assay [3]; -30% in assay [4]; -2.6% in assay [5]; 2.5% in assay [6].
Consider `CCCCC(=O)c1cc(OC)cc(OC)c1`, for which the growth inhibition in assay [1] was 8.35%; in assay [2], -12.3%; in assay [3], -34.1%; in assay [4], -54%; in assay [5], 22.4%; in assay [6], -10.7%.
Regarding `O=C(NC1CC1)C(Cl)Cl`, the growth inhibition is -0.15% in assay [1]; -25.1% in assay [2]; 5.85% in assay [3]; 11% in assay [4]; -16.4% in assay [5]; -1.15% in assay [6].
For the compound `COCC1OC2OC3C(COC)OC(OC4C(COC)OC(OC5C(COC)OC(OC6C(COC)OC(OC7C(COC)OC(OC8C(COC)OC(OC1C(O)C2O)C(O)C8O)C(O)C7O)C(O)C6O)C(O)C5O)C(O)C4O)C(O)C3O` (stereo unspecified) (tested in a mixture with another compound), the growth inhibition in assay [1] was 13.2%; in assay [2], -13.6%; in assay [3], -4.6%; in assay [4] it was 20.1%; in assay [5], -18.8%; in assay [6], -64.7%.
`COC(=O)c1cncn1C(C)c1cccc2ccccc12` (stereo unspecified): the growth inhibition in assay [1] was 90.7% (active); in assay [2], 91% (active); in assay [3], 79.2% (active); in assay [4], 59%; in assay [5], 88.2% (active); in assay [6], 89.3% (active).
On to `O=c1oc2ccccc2c(O)c1C(c1ccc2c(c1)OCO2)c1c(O)c2ccccc2oc1=O`, for which the growth inhibition in assay [1] is -5.8%; in assay [2] it was -4.75%; in assay [3], 34.7%; in assay [4], 7%; in assay [5], 3.65%; in assay [6], 28.4%.
As to `CC(Cl)CN(CC(C)Cl)c1ccc2c(c1)Cc1ccccc1-2` (stereo unspecified), the growth inhibition in assay [1] is -20.8%; in assay [2], -10.1%; in assay [3], 2.65%; in assay [4], -46.9%; in assay [5], 23.1%; in assay [6], 9%.
Turning to `CCC[As](=O)(O)CC[As](=O)(O)CCC`, the growth inhibition was 15.8% in assay [1]; 34.2% in assay [2]; 59.3% in assay [3]; -3.05% in assay [4]; 0.8% in assay [5]; 14.4% in assay [6].
As to `CCOP(=O)(OCC)/C(C#N)=C/c1ccc(C)o1`, the growth inhibition in assay [1] was -34.2%; in assay [2], -13.3%; in assay [3], -49.6%; in assay [4] it was -7%; in assay [5] it was -19.8%; in assay [6], -41.6%.
For `CCCCNC(=O)CCl`, the growth inhibition in assay [1] was 13.4%; in assay [2] it was 13.7%; in assay [3] it was 9.15%; in assay [4], -0.4%; in assay [5], 9.3%; in assay [6], 13.8%.
Consider `CCC1(CCOc2ccccc2)C(=O)NC(=O)NC1=O`, for which the growth inhibition was -10.9% in assay [1]; -1.45% in assay [2]; 1.3% in assay [3]; -6.55% in assay [4]; 1.6% in assay [5]; -1.85% in assay [6].
With `O=C1C=CC(=O)N1CO`, the growth inhibition was 23.2% in assay [1]; 19.2% in assay [2]; 9% in assay [3]; 6.4% in assay [4]; 26.9% in assay [5]; 9.25% in assay [6].
Turning to `C=[CH][Sn]([CH]=C)([c]1ccccc1)[c]1ccccc1`, the growth inhibition was -7.5% in assay [1]; -12.8% in assay [2]; -14.2% in assay [3]; -0.65% in assay [4]; -26.8% in assay [5]; 12.3% in assay [6].
For `CCCCOC(N)=O`, the growth inhibition in assay [1] was -34.6%; in assay [2], -11.6%; in assay [3], 29.4%; in assay [4], -19.9%; in assay [5] it was 0.1%; in assay [6], 0.3%.
For `ClCCN(CCCl)c1ccc(CCCCN2CCCCC2)cc1`, the growth inhibition was 20.2% in assay [1]; 23.2% in assay [2]; 21.2% in assay [3]; 14.2% in assay [4]; 19.2% in assay [5]; 47% in assay [6].
Regarding `COc1ccc(C(CC(=O)O)CC(=O)N(CCCl)CCCl)cc1C` (stereo unspecified), the growth inhibition is 64% in assay [1]; 25.6% in assay [2]; 17% in assay [3]; 27.1% in assay [4]; 63.7% in assay [5]; 24.4% in assay [6].

(Values after PubChem BioAssay (NCI).)
